Our source for the inhibition values is PubChem BioAssay.

Calls of active or inactive are those of the source. Rule as the data show it: active = inhibition above about 30%; inactive = the rest. Square brackets hold non-standard residues; d marks the D form. Peptide text beside a SMILES is read from it. NMeY = CN[C@@H](Cc1ccc(O)cc1)C(=O)O; NMeF = CN[C@@H](Cc1ccccc1)C(=O)O; 2Abz = Nc1ccccc1C(=O)O

In the assay the test system is transactivating tegument protein VP16 (Human herpesvirus 1), Gal4-VP16 luciferase reporter. Nature of the assay: repression of VP16-driven luciferase reporter – cell-based, luminescence, high throughput, counter-screen for SRC3 inhibitor project (AID 588794). The settings on record: mammalian cells, at 3.6 µM, stronger effect = higher value. For orientation: A reporter such as luciferase makes a cellular process visible.
Regarding `O=c1[nH]c(=O)n([C@H]2C[C@H](O)[C@@H](CO)O2)cc1Br`, the inhibition (usually the drop in the measured response relative to a control, in per cent) was 16.2% (inactive).
Consider `Cc1ccc(S(=O)(=O)NCc2ccc(C(=O)N3CCN(c4ccc([N+](=O)[O-])cc4)CC3)cc2)cc1`, for which the inhibition is 36.9% (active).
For `O=C(CCl)NC1CCCc2ccccc21` (stereo not given), the inhibition was -5.4% (inactive).
Consider `Cc1cccc(N2CCN(C(=O)C3CCN(c4ncnc5c4nc4n5CCCCC4)CC3)CC2)c1C`, for which the inhibition was 11.5% (inactive).
On to `c1ccc(CN2CCN(c3ncnc4c3[nH]c3ccccc34)CC2)cc1`, for which the inhibition is 29.9% (active).
As for `COc1ccc2c(=O)c3c(=O)n(CCc4ccccc4)c(C(C)C)nc3oc2c1`, the inhibition was 17.5% (inactive).
Consider `O=c1cc(CNc2cc(C(F)(F)F)cc(C(F)(F)F)c2)nc2sccn12`, for which the inhibition was 3.94% (inactive).
The figure for `COc1cccc(CNCCO)c1OCc1ccccc1` is 8.14% (inactive); for `COc1ccc(CNC(=O)[C@H](Cc2ccccc2)NC(=O)C2CCN(C(=O)[C@H](C)N)CC2)cc1` it is -2.01% (inactive).
Then `Clc1ccc(-c2noc(CSc3nnc(-c4ccncc4)n3-c3ccccc3)n2)cc1`, with 8.1% (inactive); and `CCOc1ccc(/C=C/C(O)=C2/C(=O)NC3(C)CC2c2ccccc2O3)cc1OC` (stereo not given), with 39% (active); and `CC(C(=O)N1c2ccccc2Sc2ccccc21)n1nnc(-c2cccs2)n1` (stereo not given), with 6.84% (inactive).
Then `CCN(CC)C(=O)c1[nH]cnc1C(=O)N[C@@H](CCCCNC(=O)OC(C)(C)C)C(=O)OC(C)(C)C`, with -3.67% (inactive); and `Cc1cccc(Oc2sc(C(=O)c3ccccc3)c(N)c2C#N)c1`, with 5.81% (inactive); and `COc1cccc(/C=C/C(=O)OCC(=O)N2CCCC2)c1OC`, with -16% (inactive).
With `COc1cccc(/C=N/NC(=O)CNC(=O)C(c2ccccc2)c2ccccc2)c1O`, the inhibition is 20.7% (inactive).
The figure for `CC(=O)c1c(C)[nH]c(C(=O)OCC(=O)Nc2ccc(C)cc2[N+](=O)[O-])c1C` is 52.8% (active).
The figure for `Nc1nc(CCl)nc(N(c2ccccc2)c2ccccc2)n1` is 15.9% (inactive).
In the case of `C#CCOCCOCCOCCNc1nc(N2CCN(C(=O)Cn3cc(CCCN=C(N)N)nn3)CC2)nc(N2CCN(C(=O)[C@H](C)n3cc(CCCN=C(N)N)nn3)CC2)n1`, the inhibition is 0.02% (inactive).
Regarding `Cc1ccc(-c2nc(CS(=O)CC(=O)NCCCN3CCN(Cc4ccccc4)CC3)c(C)o2)cc1` (stereo not given), the inhibition is 8.49% (inactive).
For `CCN(CC)c1ccc(/C=N/NC(=O)c2cnccn2)c(O)c1`, the inhibition is 52.3% (active).
As for `O=C(Nc1sc2c(c1C(=O)O)CCCC2)c1ccc(Cl)cc1`, the inhibition was 50.5% (active).
Take `Cc1nc(Nc2nc(CSc3nc4ccccc4[nH]3)cc(=O)[nH]2)nc2ccccc12`: the inhibition is 3.35% (inactive).
Regarding `Cc1cc(C)n(-c2ccc(C(=O)Nc3cccc(S(=O)(=O)N(C)C)c3)cc2)n1`, the inhibition is 18.6% (inactive).
With `CCCC(=O)NC(c1ccc2c(c1)OCO2)c1cc(Cl)c2cccnc2c1O` (stereo not given), the inhibition is 25.3% (inactive).
For the compound `CC(C)C[C@@H]1NC(=O)[C@H](Cc2ccccc2)N(C)C(=O)[C@H](C)NC(=O)c2ccccc2NC(=O)[C@H](Cc2ccc(O)cc2)N(C)C1=O` (cyclo([2Abz]A[NMeF]L[NMeY])), the inhibition is 17.5% (inactive).
As for `CCn1cc(C(=O)NCc2ccco2)c(=O)c2cc(S(=O)(=O)N3CCCCCC3)ccc21`, the inhibition was 23.5% (inactive).
On to `COc1ccc(/C=C(\C#N)C(=O)OCC(=O)N(C)C2CCS(=O)(=O)C2)cc1` (stereo not given), for which the inhibition is -11% (inactive).
The figure for `CC1CCCC=CC2CC(OC(=O)CN(C)C)CC2C(O)C=CC(=O)O1` (stereo not given) is 71.2% (active).
The figure for `COc1ccc(OC)c(N/C=C/C(=O)c2ccccc2)c1` is 17.5% (inactive); for `O=C(Nc1cccc2ccccc12)OC1C=CS(=O)(=O)C1` (stereo not given) it is 15.6% (inactive); for `CC(=O)Nc1ccc(NC(=O)c2ccc(N(Cc3ccccc3C)S(C)(=O)=O)cc2)cc1` it is -7.31% (inactive).
With `Cc1cc(NC2CCCCC2)nc(NCc2ccccc2)n1`, the inhibition was 28.1% (inactive).
For the compound `Cc1ccc(Cl)cc1N(Cc1ccc(C(=O)NCc2cccnc2)cc1)S(=O)(=O)c1ccccc1`, the inhibition is -10.9% (inactive).
Turning to `Cc1ccccc1-n1nnnc1Sc1nnnn1-c1ccccc1`, the inhibition is 7.79% (inactive).
For the compound `Cn1nc(C(C)(C)C)cc1C(=O)NCc1ccc(N2CCCC2=O)cc1`, the inhibition was 38.8% (active).
Regarding `CC(=O)Nc1cccc(C(=O)/C=C/c2ccc(F)cc2)c1`, the inhibition was 2.15% (inactive).
As to `Cc1ccc(S(=O)(=O)NCCC(=O)Nc2ccncc2)cc1C`, the inhibition was -0.54% (inactive).
Then `Nc1ccccc1-c1ccc([N+](=O)[O-])cc1`, with 33.1% (active); and `COc1ccccc1NS(=O)(=O)c1cc(NC(=O)c2ccc(Cl)nc2)ccc1Cl`, with 30.7% (active).
